MmCpn inh: M. maripaludis TRiC chaperonin inhibition | purified Mm-Cpn ATPase, ADP Transcreener TR-FRET | Potency, µM (series often up to 76.9 µM), for the others: top-dose activity, negative = inhibition, usual class: inhibitors | 330,000 compounds, 0.031% hits; active = well fitted inhibition curve with a large enough effect; inconclusive = small, poorly fitted or top-dose-only effect; also: potency is read from the fitted curve at half-maximal effect; % is scaled to controls: 0 for no effect and ±100 for the full control effect; nearly all actives have a fitted effect of over 80% in size
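Purified archaeal Mm-CPN (25nM final) preincubated 10 min at 37degC with compound, then 10uM ATP for 30 min at 37degC; ADP measured by HTRF Transcreener TR-FRET; buffer 30 mM TRIS pH 7.4, 100mM KCl, 5mM MgCl2, 1mM DTT.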
Rango complex inh: Rango-importin beta binding inhibition; Q14974; Rango CFP/YFP FRET sensor + importin beta, 45 min; Potency, µM (doses to about 92.2 µM), for the others: at the highest dose inhibition of complex formation; 340,000 compounds, 0.031% hits;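 also: potency is read from the fitted curve at half-maximal effect; 0% = DMSO wells and 100% = buffer wells lacking importin beta; nearly all actives have a fitted effect of over 15% in size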
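FRET biosensor Rango (snurportin 1 IBB between N-terminal EYFP and C-terminal Cerulean), 50 nM in PBS/1 mM DTT/0.02% Tween-20/0.1% BSA, preincubated 5 min RT with compound; 0.125 microM importin beta added, 45 min RT, CFP/YFP FRET ratio read.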
DRD3 antagonist: D3 dopamine receptor (human) antagonism | AID 652054 | D3R cells, DiscoveRx beta-arrestin luminescence, antagonist mode; stronger effect = lower value | max response, negative = inhibition, % | P35462 | 360,000 compounds, 2.5% hits; in the data active = max response below about -50%; inconclusive = no clear call, values can overlap the other calls; also: % is scaled to controls: 0 for no effect and ±100 for the full control effect
Target sequence (P35462 whole entry, looked up): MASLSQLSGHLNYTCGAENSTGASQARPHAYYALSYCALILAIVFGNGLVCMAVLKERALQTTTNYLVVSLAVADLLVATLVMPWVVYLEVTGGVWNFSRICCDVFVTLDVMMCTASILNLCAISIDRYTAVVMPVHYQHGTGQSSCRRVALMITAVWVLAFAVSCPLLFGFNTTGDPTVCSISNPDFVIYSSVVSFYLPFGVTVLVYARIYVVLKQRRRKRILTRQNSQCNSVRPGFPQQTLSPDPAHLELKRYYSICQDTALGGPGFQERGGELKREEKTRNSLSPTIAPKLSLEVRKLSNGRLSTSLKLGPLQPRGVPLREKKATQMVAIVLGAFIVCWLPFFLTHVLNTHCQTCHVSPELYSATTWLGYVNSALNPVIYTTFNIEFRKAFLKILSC
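Cells expressing the human receptor were seeded at 1500 cells/well, incubated overnight at 37 degrees C in 5% CO2, then exposed to library compounds with dopamine controls for 90 minutes at 37 degrees C before luminescent detection.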
D3 ag: agonists of human D3 dopamine receptor; 410,000 compounds, 0.58% hits; P35462; D3R DiscoveRx beta-arrestin cells, luminescence, 90 min; max activation, %; in the data active = max activation above about 30%; also: 0% is about no effect
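Cells at 1500/well, incubated overnight, then treated with pinned compounds (dopamine as control) for 90 min at 37 degrees C. DiscoveRx reagent added for 30 - 60 minutes at room temperature; luminescence read.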
TSG101-PTAP inh: blocks PTAP/TSG101 interaction to inhibit HIV-1 budding; Q99816; Fluorescence polarization, FITC-PTAP peptide / Tsg101 binding; Potency, µM (titrated, usually from 115 µM), without a hit: at the highest dose activity change, negative = inhibition, most hits filed as inhibitors; 340,000 tested, under 10 active; AID 493005; active = well fitted inhibition curve with a large enough effect in the main read-out, with a control signal flat, not every such curve was filed as active; inconclusive = small, poorly fitted or top-dose-only effect, or effect the other way, or a change in a side signal; inactive = no such curve, though single readings can be large or run the other way; also: potency is read from the fitted curve at half-maximal effect; % of control where 0% means no effect
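FP read-out: FITC-PTAP peptide, 50 nM final, binding Tsg101 binding domain, 10 uM final; 20 min, r.t.; 10 mM HEPES pH 7.5, 0.15 M NaCl, 0.01% Tween 20, 3 mM EDTA, 0.1 mM TCEP.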
Rango dissoc inh: inhibition of RanGTP-driven Rango-importin beta dissociation. O95149+P62826. Biochemical FRET Rango-importin beta, RanGTP-induced dissociation. Potency, µM (titrated, usually from 46.1 µM), without a hit: top-dose activity change, negative = inhibition. 340,000 compounds, 0.071% hits. AID 540253; also: potency is read from the fitted curve at half-maximal effect; % of control where 0% means no effect; nearly all actives have a fitted effect of over 45% in size
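Recombinant Rango FRET biosensor (EYFP–snurportin 1 IBB–cerulean CFP10) at 0.1 uM premixed with 0.25 uM importin beta in PBS, 1 mM DTT, 0.02% Tween-20, 0.1% BSA. Compound added 5 min; RanGTP-RCC1 (0.6 uM Ran, 2 mM GTP, 0.2 uM RCC1) then triggers release, read at 45 min.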
Numbers without * were called inactive; u = inconclusive; x = no result given; ! = not active in a repeat. Compounds with a hit are over-represented: about 2.9% of the library has one in this group of screens. Unless noted, calls follow the shape of the full dose curve.

SMILES | MmCpn inh | Rango complex inh | DRD3 antagonist | D3 ag | TSG101-PTAP inh | Rango dissoc inh
COCCn1c(C)cc(C(=O)CSc2nc3ccccc3c(=O)n2Cc2ccco2)c1C | 3% | 2% | 16 | 43* | -1% | 1%
CCN1CCCC(OC(=O)c2cc(-c3ccccc3Cl)nc3ccccc23)C1 (stereo unspecified) | 1% | 0% | -22 | -1 | -2% | -10%
Cc1ccc2c(c1)NC(=O)C(CC(=O)Nc1ccc(CN3CCC(C)CC3)cc1)O2 (stereo unspecified) | 2% | 0% | -61* | -9 | -6% | 2%
COc1ccc(C2(O)CCN(C(=O)Cc3cccnc3)CC2)cc1 | -1% | -1% | 9 | 1 | 0% | 3%
CCCCCOC(=O)c1ccc(OC(=O)c2cncc(Br)c2)cc1 | -1% | 2% | -74* | -1 | -9% | 1%
Cc1ccccc1NC(=O)Cn1cc(S(=O)(=O)c2ccccc2)c(=O)c2ccccc21 | x | x | x | 2 | x | x
CC(C)c1ccc(C(=O)CC2(O)C(=O)N(CN3CCOCC3)c3ccccc32)cc1 (stereo unspecified) | 1% | 2% | -1 | -1 | -1% | 36%
C=CCOc1ccc(/C=C(\C#N)C(=O)Nc2ccccn2)cc1 | 2% | u | 2 | 8 | -4% | 26µM*
N#CCc1ccc(NC(=O)c2ccc(CN3CCc4ccccc4C3)cc2)cc1 | 5% | 1% | -53* | -20 | -2% | 0%
O=C(Nc1ccccc1F)c1ccc(CN2CCN(c3ccccc3)CC2)cc1 | -2% | 7% | -54* | -2 | 1% | 0%
COc1ccc(Cl)cc1NC(=O)N(C)CCc1c(C)nn(C)c1C | x | x | x | 3 | x | x
COC(=O)C1=C[C@@H](C(=O)OC)C2C3=C(C(=O)C24CCCCC4)[C@H](C)n2c(=O)n(C)c(=O)n2[C@@H]3C1 (stereo partly specified) | x | 0% | 11 | 3 | 6% | -1%
CC(C)C[C@@]12C(=O)N(c3cccc(Br)c3)C(=O)N1[C@H](c1ccc(F)cc1)[C@@H]1C(=O)N(C3CCCCC3)C(=O)[C@@H]12 | -1% | -2% | 50 | 51* | -1% | -8%
Cc1ccc(N(C)S(=O)(=O)c2cccc(C(=O)Nc3nc4ccccc4[nH]3)c2)cc1 | -6% | 0% | 34 | 42* | 0% | -11%
COCCN(C(=O)CSc1nnc(-c2cccc(Cl)c2)n1N)c1c(N)n(CC(C)C)c(=O)[nH]c1=O | x | x | 8 | 5 | x | x
COC(=O)c1ccc(NC(=O)CCN2CCCCC2)cc1 | -1% | 6% | -52*! | -4 | 0% | 14%
CCc1cccc(OCCOCCN2CCCC2)c1 | -1% | -2% | -71* | -3 | -5% | 0%
CC1CCCCN1CCNC(=O)Cn1nc(-c2ccccc2)ccc1=O (stereo unspecified) | -1% | 1% | -98* | -11 | 0% | 5%
Cc1ccc2nc(-c3cccnc3SCC(=O)N3c4ccccc4CC3C)[nH]c2c1 (stereo unspecified) | 50µM* | -1% | u | 7 | 2% | 7%
CCc1ccc(-n2c(=O)c3sc4ccccc4c3n(CC(=O)NCc3ccccc3)c2=O)cc1 | x | x | x | 8 | x | x
CN1CCN(CCC(=O)Nc2ccc(Br)cc2)CC1 | -1% | 0% | 1 | 2 | 0% | -9%
CCOC(=O)C(=CNc1ccc(NC2=NCC(C)(C)S2)cc1)C(=O)OCC | 2% | -1% | 104 | 52* | 0% | 9%
Cc1ccc(-c2nc3ccccc3[nH]2)cc1NC(=O)COc1cccc(C)c1C | x | x | x | 7 | x | x
CC(=O)N(/N=C1\Sc2ccccc2C1=O)c1ccc(C)cc1C | 1% | 0% | 14 | 1 | -1% | -4%
COc1ccc(N(CC(=O)NC(C)c2ccccc2)S(=O)(=O)c2c(C)nn(C)c2C)cc1 (stereo unspecified) | x | x | x | -3 | x | x
SMILES | MmCpn inh | Rango complex inh | DRD3 antagonist | D3 ag | TSG101-PTAP inh | Rango dissoc inh
COc1cccc(Nc2c([N+](=O)[O-])cncc2[N+](=O)[O-])c1 | 1% | 0% | -29 | -5 | 0% | 23%
CCOC(=O)c1sc(NC(=O)COc2ccccc2Cl)c(C(=O)OCC)c1C | x | x | x | -12 | x | x
CC1=C(C(=O)Nc2ccccc2)C(c2ccco2)C(C#N)=C(SCC(=O)OC(C)C)N1 (stereo unspecified) | -17% | u | 32 | 58* | 0% | -17%
CCOC(=O)C1=NOC2(C1)C(=O)Nc1ccc(OC(F)(F)F)cc12 (stereo unspecified) | x | x | -87* | -2 | x | x
Fc1cccc(CN2CCC(Cc3ccccc3)CC2)c1 | -3% | -1% | -53* | -5 | 1% | -4%
O=C(NCc1ccc(F)cc1)C1(S(=O)(=O)c2ccc(Cl)cc2)CC1 | 1% | 0% | 2 | 2 | -5% | 0%
COc1ccc(/C=C(\C#N)C(=O)NC(C)c2ccccc2)cc1O (stereo unspecified) | 2% | 0% | 8 | -3 | 1% | 8%
O=C(Nc1ccc(F)cc1F)c1cc(S(=O)(=O)N2CCCCC2)c[nH]1 | x | x | x | -7 | x | x
COc1ccc(NC(=O)CCc2c(C)nn(-c3ccc(N4CCCCC4)nn3)c2C)cc1Cl | x | x | x | 5 | x | x
Cc1oc2c(C)c3oc(=O)c(CCC(=O)O)c(C)c3cc2c1-c1ccccc1 | 0% | 3% | -18 | -5 | 0% | 2%
CCN(C[C@H]1N[C@@](Cc2ccccc2)(C(=O)OC)[C@H]2C(=O)N(Cc3ccccc3)C(=O)[C@@H]12)C(=O)C1CCCCC1 | -1% | 0% | -57* | -26 | -2% | 16%
COc1ccc(N2CCN(CCCNC(=O)Nc3ccccc3Cl)CC2)cc1 | x | x | x | -17 | x | x
O=C(CCN1CCN(c2ccc(F)cc2)CC1)Nc1ccccc1F | 1% | -4% | -5 | -4 | -10% | -3%
OC(c1ccccc1)(c1ccccc1)C1CCN(CCCOc2cccc(OC(F)(F)F)c2)CC1 | x | x | -81* | -14 | x | x
CCOC(=O)c1c(CSc2ccccc2)n(C)c2cc(Br)c(O)c(CN(C)C)c12 | 0% | 2% | -16 | -13 | -4% | -28%
Oc1ccccc1CN1CCC(C(O)(c2ccccc2)c2ccccc2)CC1 | 3% | 0% | 0 | -4 | 0% | 7%
CCCN(CCC)CCNC(=O)C1CCCN(S(=O)(=O)c2ccc3c(c2)oc(=O)n3C)C1 (stereo unspecified) | 0% | 0% | -18 | 46* | x | 3%
Clc1cccc(CN2CCc3c([nH]c4ccccc34)C2)c1Cl | -1% | u | 0 | 0 | -5% | -8%
CC(C)Cn1cnc2c(c(-c3ccccc3)c(-c3ccccc3)n2Cc2ccco2)c1=N | 1% | 3% | -62* | -2 | -11% | 3%

Source: PubChem BioAssay
